This note sets out measurements from the supplement of paper PMC9262897, “Low-cost anti-mycobacterial drug discovery using engineered E. coli” (Nature Communications, 2022).

Where a name gives a salt, the structure may show the parent alone. ± gives the standard deviation of the averaged measurements.

What all share (test): growth (OD600 after 10 h); higher = more growth (less inhibition)
Assay [1] deals with E. coli TESEC Alr+ wild-type control. As to conditions: compound 0.1 mM; raw OD600 reference: median of DMSO wells 0.241, cell-free background 0.041. On the procedure: (§1)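 TESEC Mtb Alr E. coli, or the Alr+ wild-type control, in 384-well plates with Prestwick library compounds at 0.1 mM and 1% DMSO, across arabinose induction levels of 1E3 to 1E7 nM. Growth is read as OD600 after 10 h at 37 °C in triplicate biological replicates.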

In assay [2] the test system is E. coli TESEC Mtb Alr. The conditions noted are these: compound 0.1 mM. On the procedure:
as §1

Assay [3] has as its system E. coli TESEC Mtb Asd. The conditions noted are these: compound 0.1 mM. On the procedure: (§2)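 TESEC E. coli strains in which the native enzyme is deleted and replaced by arabinose-inducible Mtb Asd, DapB, CysH or TrpD, each grown in its selective medium. Strains were screened against the Prestwick library at 0.1 mM and 1% DMSO in 384-well format at low and high arabinose induction. Growth is read as OD600 after 10 h in triplicate.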

Assay [4] concerns E. coli TESEC Mtb DapB. The conditions noted are these: compound 0.1 mM. On the procedure:
as §2

The subject of assay [5] is E. coli TESEC Alr+ wild-type control. As to conditions: compound 0.1 mM; raw OD600 reference: median of DMSO wells 0.49, cell-free background 0.052. On the procedure:
(§3)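 TESEC Mtb Alr E. coli (ΔaraC ΔtolC ΔentC Δalr ΔdadX, arabinose-inducible Mtb Alr) or the Alr+ wild-type control strain, grown in defined M9-fructose medium without D-alanine in 96-well plates with Prestwick library compounds at 0.1 mM and 1% DMSO. Low Alr induction is 0.1 µM arabinose and high induction is 10 mM arabinose.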

Assay [6] concerns E. coli TESEC Mtb Alr. As to conditions: compound 0.1 mM. On the procedure: as §3
The source holds these as a separate data set.

Setting [7] is: arabinose 1000 nM, raw OD600 reference: median of DMSO wells 0.294, cell-free background 0.041.
The mark [8] stands for this setting: arabinose 10000 nM, raw OD600 reference: median of DMSO wells 0.264, cell-free background 0.041.
Where [9] appears, read: arabinose 100000 nM, raw OD600 reference: median of DMSO wells 0.201, cell-free background 0.041.
The mark [10] stands for this setting: arabinose 1000000 nM, raw OD600 reference: median of DMSO wells 0.193, cell-free background 0.041.
Where [11] appears, read: arabinose 10000000 nM, raw OD600 reference: median of DMSO wells 0.146, cell-free background 0.041.
[12] abbreviates: arabinose induction (level): High, raw OD600 reference: median of DMSO wells 0.331, cell-free background 0.041.
[13] abbreviates: arabinose induction (level): Low, raw OD600 reference: median of DMSO wells 0.417, cell-free background 0.041.
[14] abbreviates: arabinose induction (level): High, raw OD600 reference: median of DMSO wells […], cell-free background 0.041.
Setting [15] is: arabinose induction (level): Low, raw OD600 reference: median of DMSO wells 0.227, cell-free background 0.041.
The mark [16] stands for this setting: arabinose 100 nM, raw OD600 reference: median of DMSO wells 0.413, cell-free background 0.052.
[17] abbreviates: arabinose 10000000 nM, raw OD600 reference: median of DMSO wells […], cell-free background 0.052.

On to `O=P(O)(O)C(Cl)(Cl)P(=O)(O)O` [Clodronate], for which the growth was determined as 0.248 ± 0.0073 in assay [1]; 0.308 ± 0.021 in assay [2] (setting [7]); 0.284 ± 0.005 in assay [2] (setting [8]); 0.188 ± 0.016 in assay [2] (setting [9]); 0.193 ± 0.0024 in assay [2] (setting [10]); 0.14 ± 0.0033 in assay [2] (setting [11]). The growth in assay [3] (setting [12]) came out at 0.336 ± 0.042; in assay [3] (setting [13]), 0.403 ± 0.025; in assay [4] (setting [14]), 0.223 ± 0.024; in assay [4] (setting [15]), 0.212 ± 0.024; in assay [5], 0.528 ± 0.084; in assay [6] (setting [16]) it was 0.411 ± 0.0072. Further, the growth in assay [6] (setting [17]) was determined as 0.303 ± 0.0027.

On to `CC(C)/N=c1\cc2n(-c3ccc(Cl)cc3)c3ccccc3nc-2cc1Nc1ccc(Cl)cc1` [Clofazimine], for which the growth in assay [1] is 0.158 ± 0.004; in assay [2] (setting [7]) it was 0.231 ± 0.016; in assay [2] (setting [8]), 0.154 ± 0.037; in assay [2] (setting [9]), 0.225 ± 0.023; in assay [2] (setting [10]), 0.0638 ± 0.0033; in assay [2] (setting [11]) it was 0.168 ± 0.013. Besides, the growth in assay [3] (setting [12]) was 0.247 ± 0.053; in assay [3] (setting [13]) it was 0.337 ± 0.11; in assay [4] (setting [14]) it was 0.248 ± 0.023; in assay [4] (setting [15]) it was 0.261 ± 0.012; in assay [5] it was 0.154 ± 0.012; in assay [6] (setting [16]) it was 0.395 ± 0.031. The compound also yielded a growth in assay [6] (setting [17]) of 0.06873 ± 0.00031.

Take `COC(=O)C1=C(C#N)NC(C)=C(C(=O)OC(C)C)C1c1cccc([N+](=O)[O-])c1` (configuration not stated) [Nilvadipine]: the growth in assay [1] amounted to 0.148 ± 0.0031; in assay [2] (setting [7]), 0.203 ± 0.014; in assay [2] (setting [8]) it was 0.2569 ± 0.001; in assay [2] (setting [9]), 0.164 ± 0.014; in assay [2] (setting [10]) it was 0.0883 ± 0.002; in assay [2] (setting [11]), 0.149 ± 0.033. In addition, the growth came out at 0.16 ± 0.0063 in assay [3] (setting [12]); 0.325 ± 0.029 in assay [3] (setting [13]); 0.208 ± 0.019 in assay [4] (setting [14]); 0.214 ± 0.015 in assay [4] (setting [15]); 0.212 ± 0.16 in assay [5]; 0.429 ± 0.0067 in assay [6] (setting [16]). The compound further yielded a growth in assay [6] (setting [17]) of 0.06 ± 0.0039.

With `Cc1cccc(C)c1NC(=O)C(C)N` (configuration not stated) [Tocainide hydrochloride], the growth in assay [1] is 0.26 ± 0.0084; in assay [2] (setting [7]) it was 0.318 ± 0.0085; in assay [2] (setting [8]), 0.269 ± 0.0071; in assay [2] (setting [9]), 0.187 ± 0.014; in assay [2] (setting [10]), 0.1844 ± 0.0016; in assay [2] (setting [11]) it was 0.145 ± 0.0027. Besides, the growth in assay [3] (setting [12]) is 0.209 ± 0.016; in assay [3] (setting [13]) it was 0.433 ± 0.031; in assay [4] (setting [14]) it was 0.232 ± 0.038; in assay [4] (setting [15]), 0.244 ± 0.06; in assay [5], 0.483 ± 0.061; in assay [6] (setting [16]) it was 0.4 ± 0.015. This compound also came in with a growth in assay [6] (setting [17]) of 0.307 ± 0.023.
